Assay results as given in PubChem BioAssay (NCI).
About 79,000 compounds went through this panel and 15% of them were active in at least one assay; those are over-represented in the sample as a whole. Active and inactive are the calls of the source. Rule as the data show it: active = growth inhibition above about 70%; inactive = the rest.

What was measured:
[1] = NCI Yeast Anticancer Drug Screen. Data for the rad52 strain (AID 147);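 also: 0% = growth of vehicle-treated control cultures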; conditions: S. cerevisiae rad52 mutant growth inhibition, stronger effect = higher value
In short: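 Inhibition of yeast growth, referenced to vehicle controls, was the measured output for a strain with defective DNA damage repair.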

[2] = NCI Yeast Anticancer Drug Screen. Data for the wt1 strain (AID 149);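 also: 0% = growth of vehicle-treated wt1 cultures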; conditions: S. cerevisiae wt1 strain (SPY 50644) growth inhibition, stronger effect = higher value
In short: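 Measured: growth of wt1 yeast under compound versus vehicle treatment, reported as inhibition.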

[3] = NCI Yeast Anticancer Drug Screen. Data for the rad50EPP+ strain (AID 151);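 also: 0% = growth of vehicle-treated control cultures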; conditions: S. cerevisiae rad50 mutant strain, stronger effect = higher value
In short: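 Genetically defined yeast (rad50EPP+, DNA damage repair alteration) is grown with compound, and inhibition of growth is expressed relative to vehicle-treated controls.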

[4] = NCI Yeast Anticancer Drug Screen. Data for the mgt1 strain (AID 153); conditions: S. cerevisiae mgt1 mutant growth inhibition, stronger effect = higher value
In short: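 In the mgt1 strain, test compounds were added and growth inhibition was determined relative to vehicle-treated controls.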

[5] = NCI Yeast Anticancer Drug Screen. Data for the rad50 strain (AID 155);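 also: 0% = growth of vehicle-only cultures of the same strain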; conditions: S. cerevisiae rad50 strain growth inhibition, stronger effect = higher value
In short: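 Growth of the mutant yeast was measured after compound exposure and referenced to vehicle-treated cultures.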

[6] = NCI Yeast Anticancer Drug Screen. Data for the mec2-1 strain (AID 157); conditions: S. cerevisiae mec2-1 strain, stronger effect = higher value
In short: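 Each compound was tested on mec2-1 yeast, a strain altered in DNA damage repair or cell cycle control. Growth inhibition is reported relative to vehicle.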

[7] = NCI Yeast Anticancer Drug Screen. Data for the rad14 strain (AID 159);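 also: 0% = growth of vehicle-treated control cultures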; conditions: S. cerevisiae rad14 strain growth inhibition, stronger effect = higher value
In short: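 Here, inhibition of yeast growth was measured after compound exposure, using a strain with a genetic defect in DNA damage repair and vehicle-treated cultures as the reference.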

[8] = NCI Yeast Anticancer Drug Screen. Data for the sgs1 mgt1 strain (AID 161);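 also: 0% = growth of cultures given vehicle only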; conditions: S. cerevisiae sgs1 mgt1 strain, stronger effect = higher value
In short: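 Read-out: growth inhibition vs vehicle controls. Cells: mutant yeast strain deficient in DNA damage repair.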

[9] = NCI Yeast Anticancer Drug Screen. Data for the CLN2oe strain (AID 163);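 also: 0% = growth of vehicle-only control cultures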; conditions: S. cerevisiae CLN2oe strain, stronger effect = higher value
In short: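 First, the altered yeast strain was treated with each compound; second, its growth was measured; finally, inhibition was derived by comparison with vehicle controls.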

[10] = NCI Yeast Anticancer Drug Screen. Data for the cln2 rad14 strain (AID 165);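 also: 0% = growth equal to vehicle treated cultures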; conditions: S. cerevisiae cln2 rad14 strain, stronger effect = higher value
In short: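 Test compounds were added to cln2 rad14 yeast cultures; inhibition of growth was then determined by comparison with vehicle treatment.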

[11] = NCI Yeast Anticancer Drug Screen. Data for the bub3 strain (AID 167); conditions: S. cerevisiae bub3 mutant strain, stronger effect = higher value
In short: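 Whole-cell yeast assay. The mutant strain was incubated with compounds, and growth inhibition was determined by comparison with vehicle-treated cells.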

[12] = NCI Yeast Anticancer Drug Screen. Data for the wt2 strain (AID 169);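 also: 0% = growth of vehicle-treated yeast cultures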; conditions: S. cerevisiae wt2 strain growth inhibition, stronger effect = higher value
In short: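 The panel's yeast strains carry defined changes in DNA repair or cell cycle genes. Each strain is grown with compound, and growth loss is scored relative to vehicle.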

[13] = NCI Yeast Anticancer Drug Screen. Data for the mlh1 strain (AID 171);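 also: 0% = growth of vehicle-treated control cultures of the same strain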; conditions: S. cerevisiae mlh1 strain growth inhibition, stronger effect = higher value
In short: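 Inhibition values reflect reduced yeast growth in the presence of compound, referenced to vehicle controls, using a strain chosen for its alteration in DNA repair or cell cycle control.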

[14] = NCI Yeast Anticancer Drug Screen. Data for the sgs1 strain (AID 173);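 also: 0% = growth of vehicle-only control cultures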; conditions: S. cerevisiae sgs1 mutant, stronger effect = higher value
In short: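 Vehicle-treated cultures served as reference for growth inhibition of a yeast strain altered in DNA damage repair or cell cycle control after compound exposure.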

[15] = NCI Yeast Anticancer Drug Screen. Data for the mlh1 rad18 strain (AID 175); conditions: S. cerevisiae mlh1 rad18 strain growth inhibition, stronger effect = higher value
In short: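 Inhibition values reflect reduced growth of mutant yeast versus vehicle-treated controls following compound exposure; the mutations affect DNA damage repair.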

[16] = at 5.0 µM (retest, dose inferred, filed as 0.5)
[17] = at 50.0 µM (retest, dose inferred, filed as 5.0)

Measured: growth inhibition

CCOC(=O)C1=C(C(=O)OCC)C2(c3ccccc3)N(O1)c1ccccc1C2(C)C (stereo not drawn)
inactive: [1]; at 1.2 µM -3% | [1]; at 3.7 µM -2% | [1]; at 11.0 µM 0% | [1]; at 33.0 µM 3% | [2]; at 1.2 µM -2% | [2]; at 3.7 µM -5% | [2]; at 11.0 µM -4% | [2]; at 33.0 µM -1% | [2]; at 100.0 µM 54% | [3]; at 1.2 µM -6% | [3]; at 3.7 µM -7% | [3]; at 11.0 µM -5% | [3]; at 33.0 µM -6% | [3]; at 100.0 µM 15% | [4]; at 1.2 µM -1% | [4]; at 3.7 µM 0% | [4]; at 11.0 µM -1% | [4]; at 33.0 µM -3% | [5]; at 1.2 µM -1% | [5]; at 3.7 µM -2% | [5]; [16] 54% | [5]; at 11.0 µM -3% | [5]; at 33.0 µM -1% | [5]; [17] 54% | [5]; at 50.0 µM 63% | [5]; at 100.0 µM 67% | [6]; at 1.2 µM -3% | [6]; at 3.7 µM -3% | [6]; [16] 35% | [6]; at 11.0 µM -5% | [6]; at 33.0 µM -7% | [6]; [17] 35% | [6]; at 50.0 µM 27.5% | [7]; at 1.2 µM 0% | [7]; at 3.7 µM -4% | [7]; at 11.0 µM -3% | [7]; at 33.0 µM -8% | [7]; at 100.0 µM 62% | [9]; at 1.2 µM -4% | [9]; at 3.7 µM -2% | [9]; at 11.0 µM -4% | [9]; at 33.0 µM -5% | [10]; [16] 6% | [10]; [17] 6% | [10]; at 50.0 µM 43.3% | [11]; at 1.2 µM -6% | [11]; at 3.7 µM -5% | [11]; [16] 31% | [11]; at 11.0 µM 8% | [11]; at 33.0 µM 13% | [11]; [17] 31% | [11]; at 50.0 µM 44.4% | [12]; at 1.2 µM -2% | [12]; at 3.7 µM -3% | [12]; at 11.0 µM -2% | [12]; at 33.0 µM 0% | [13]; at 1.2 µM -3% | [13]; at 3.7 µM -6% | [13]; at 11.0 µM -5% | [13]; at 33.0 µM -3% | [14]; at 1.2 µM -5% | [14]; at 3.7 µM -5% | [14]; at 11.0 µM -6% | [14]; at 33.0 µM -2% | [15]; [16] 32% | [15]; [17] 32% | [15]; at 50.0 µM 15.4%
active: [1]; at 100.0 µM 71% | [4]; at 100.0 µM 78% | [6]; at 100.0 µM 74% | [8]; [16] 71% | [8]; [17] 71% | [8]; at 50.0 µM 79.8% | [9]; at 100.0 µM 79% | [11]; at 100.0 µM 77% | [12]; at 100.0 µM 75% | [13]; at 100.0 µM 80% | [14]; at 100.0 µM 81%
